Test systems include DU-145 prostate; K-562 leukemia; MALME-3M melanoma; MDA-MB-231 breast; RXF 393 renal; SF-268 CNS; SF-295 CNS; SF-539 CNS; UACC-257 melanoma; M14 melanoma.
Holding throughout (assay): NCI-60 one-dose screen, 48 h (100 = growth as untreated, 0 = no growth, -100 = all killed)
Conditions in all cases: 10 µM unless noted

Molecules are shown by their SMILES. This is part of a sample that, as a whole, favours compounds with a hit. Of some 83,000 tested, about 20% had one in any assay.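 Cell lines were cultured in 96-well plates, exposed to a single compound concentration, and assessed for percent growth 48 hours later.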 Values without a mark were called inactive. Active and inactive are the calls of the source. Rule for the calls: active = growth percent below 10; inactive = the rest.

The values that follow come from PubChem BioAssay (NCI).

Turning to `CC(=O)OC/C(C)=C\CC(C)COC(C)=O` (configuration not stated), the growth in the test with DU-145 prostate is 114%; in the test on K-562 leukemia, 103%; in the test on MALME-3M melanoma, 102%; in the test on MDA-MB-231 breast, 99.7%; in the test with RXF 393 renal, 97.1%; with SF-268 CNS it was 109%. Besides, the figures for the growth with SF-295 CNS, in the test with SF-539 CNS and in the test on UACC-257 melanoma were 94.6%, 116% and 102%, respectively.
As to `Cc1cc(C)cc(OCC(=O)O)c1`, the growth was 111% in the test with DU-145 prostate; 93.3% with K-562 leukemia; 92.3% with MALME-3M melanoma; 106% in the test on MDA-MB-231 breast; 135% in the test on RXF 393 renal; 114% with SF-268 CNS. In addition, the growth in the test on SF-295 CNS is 96.5%; in the test with SF-539 CNS, 96.2%; with UACC-257 melanoma it was 100%; in the test on M14 melanoma, 102%.
Regarding `CC(=O)OCC1CCC(COC(C)=O)CC1` (configuration not stated), the growth is 102% in the test with DU-145 prostate; 104% in the test on K-562 leukemia; 104% in the test on MALME-3M melanoma; 119% with MDA-MB-231 breast; 106% in the test with RXF 393 renal; 95.1% with SF-268 CNS. Further, the results for the growth in the test on SF-295 CNS, in the test with SF-539 CNS and in the test with UACC-257 melanoma were 99%, 104% and 82.9%, respectively.
Take `CCCCCCCCNC(=O)C(C)C`: the growth was 105% with DU-145 prostate; 108% with K-562 leukemia; 106% with MALME-3M melanoma; 109% in the test with MDA-MB-231 breast; 93% with RXF 393 renal; 104% in the test on SF-268 CNS. Moreover, the growth was 100% with SF-295 CNS, 96.9% in the test on SF-539 CNS and 108% in the test with UACC-257 melanoma.
`CC(c1ccccc1)N1C(=O)CSC1=S` (configuration not stated): the growth with DU-145 prostate is 26.9%; in the test with K-562 leukemia it was 5.61% (active); in the test on MALME-3M melanoma, 79.3%; with MDA-MB-231 breast, 29.9%; with RXF 393 renal it was -25% (active); in the test on SF-268 CNS, 24.9%. Moreover, the growth in the test with SF-295 CNS was 101%; in the test on SF-539 CNS, -59.7% (active); with UACC-257 melanoma it was 55.3%; in the test with M14 melanoma, 28.7%.
Consider `Cc1cc(=O)n(Nc2ccccc2)c(O)c1C#N`, for which the growth with DU-145 prostate was 109%; in the test with K-562 leukemia, 92.5%; with MALME-3M melanoma, 105%; in the test on MDA-MB-231 breast, 103%; in the test on RXF 393 renal it was 124%; in the test on SF-268 CNS it was 102%. For the same molecule, the growth was 101% in the test on SF-295 CNS, 104% in the test on SF-539 CNS, 116% with UACC-257 melanoma and 99.4% with M14 melanoma.
On to `Cc1ccc(S(=O)(=O)CCCl)cc1`, for which the growth with DU-145 prostate was 112%; in the test with K-562 leukemia, 95.6%; with MALME-3M melanoma it was 117%; in the test with MDA-MB-231 breast, 117%; with RXF 393 renal it was 100%; in the test on SF-268 CNS it was 93.8%. The growth in the test on SF-295 CNS is 111%; in the test with SF-539 CNS, 100%; in the test with UACC-257 melanoma it was 100%; with M14 melanoma, 104%.
`CCOC(=O)c1ccc(NC(C)=O)o1`: the growth in the test on DU-145 prostate is 111%; in the test with K-562 leukemia, 84.3%; with MALME-3M melanoma it was 107%; in the test on MDA-MB-231 breast it was 105%; with RXF 393 renal, 102%; with SF-268 CNS it was 100%. Also, the growth in the test on SF-295 CNS was 98.5%; in the test with SF-539 CNS, 105%; in the test with UACC-257 melanoma it was 80.2%; in the test with M14 melanoma it was 106%.
`Oc1cc2ccccc2c(-c2c(O)c(O)cc3ccccc23)c1O`: the growth is 47.3% in the test on DU-145 prostate; 43.8% in the test with K-562 leukemia; 75.4% with MALME-3M melanoma; 75.1% in the test with MDA-MB-231 breast; 72.7% in the test on RXF 393 renal; 37.9% in the test with SF-268 CNS. For the same molecule, the growth was -48% (active) with SF-295 CNS, 21.4% with SF-539 CNS, 56.1% in the test on UACC-257 melanoma and 25% in the test on M14 melanoma.
On to `CC1CC(C)S(=O)(=O)C1` (configuration not stated), for which the growth is 104% with DU-145 prostate; 92.4% with K-562 leukemia; 110% in the test with MALME-3M melanoma; 115% in the test on MDA-MB-231 breast; 115% in the test with RXF 393 renal; 111% with SF-268 CNS. For the same molecule, the growth with SF-295 CNS is 105%; in the test on SF-539 CNS, 104%; in the test with UACC-257 melanoma, 95.7%; in the test with M14 melanoma, 111%.
`CN(CCCN(C)CCC1CCCCC1)CCC1CCCCC1`: the growth in the test with DU-145 prostate was 83.8%; in the test with K-562 leukemia, -57.5% (active); in the test with MALME-3M melanoma, -74.7% (active); in the test with MDA-MB-231 breast, -3% (active); in the test on RXF 393 renal it was -4.36% (active); with SF-268 CNS it was 84.2%. The growth is 27.1% in the test with SF-295 CNS, -57.7% (active) in the test with SF-539 CNS, -66.3% (active) in the test with UACC-257 melanoma and -100% (active) in the test on M14 melanoma.
As to `Cc1ccc(O)c(N)c1`, the growth with DU-145 prostate was 122%; in the test with K-562 leukemia it was 113%; in the test on MALME-3M melanoma it was 103%; in the test with MDA-MB-231 breast it was 92.8%; in the test with RXF 393 renal, 117%; in the test with SF-268 CNS it was 112%. The growth was 131% in the test with SF-295 CNS, 103% with SF-539 CNS, 111% in the test with UACC-257 melanoma and 108% with M14 melanoma.
Take `COC(=O)C1(CC(C)=O)NC(=S)NC(=O)C1C#N` (configuration not stated): the growth is 125% in the test with DU-145 prostate; 104% in the test on K-562 leukemia; 103% with MALME-3M melanoma; 104% with MDA-MB-231 breast; 107% with RXF 393 renal; 117% in the test with SF-268 CNS. Moreover, the growth is 96.8% in the test with SF-295 CNS, 103% with SF-539 CNS, 118% in the test on UACC-257 melanoma and 110% with M14 melanoma.
Consider `CC(=O)/C(C)=N\OC(=O)Nc1ccccc1`, for which the growth is 104% in the test on DU-145 prostate; 98.4% with K-562 leukemia; 104% in the test on MALME-3M melanoma; 99.3% in the test on MDA-MB-231 breast; 125% in the test with RXF 393 renal; 101% with SF-268 CNS. In addition, the growth is 101% in the test on SF-295 CNS, 95.3% in the test on SF-539 CNS, 98.7% in the test on UACC-257 melanoma and 101% in the test on M14 melanoma.
Regarding `CN(C(=S)S(=O)(=O)C12CC3CC(CC(C3)C1)C2)c1ccccc1`, the growth in the test with DU-145 prostate was 95.3%; with K-562 leukemia, 72%; in the test on MALME-3M melanoma it was 108%; with MDA-MB-231 breast it was 88.9%; in the test with RXF 393 renal it was 111%; with SF-268 CNS, 94.5%. In addition, the growth in the test on SF-295 CNS was 105%; with SF-539 CNS, 97.6%; in the test with UACC-257 melanoma, 87.3%; in the test on M14 melanoma it was 107%.
